Our source for the PGE2 EC50 with compound values is PubChem BioAssay AID1421 (Emory University Molecular Libraries Screening Center, 2008).

Molecules are shown by their SMILES. The campaign covered roughly 1,300 compounds. About 140 (11%) were called active. The rule behind the calls is not given here. The list is a sample of the results. Measured potencies and affinities stand elsewhere.

In the test the target is Prostaglandin E2 receptor EP2 subtype (Homo sapiens) (UniProt P43116). Description: EP2 receptor modulators, dose response, cell-based, human EP2, PGE2 EC50 shift (AID 1421). Particulars: EP2-expressing cells, PGE2 EC50 shift by compound; at 20 µM.
Prostaglandin E2 receptor EP2 subtype (Homo sapiens), sequence (P43116 whole entry, looked up): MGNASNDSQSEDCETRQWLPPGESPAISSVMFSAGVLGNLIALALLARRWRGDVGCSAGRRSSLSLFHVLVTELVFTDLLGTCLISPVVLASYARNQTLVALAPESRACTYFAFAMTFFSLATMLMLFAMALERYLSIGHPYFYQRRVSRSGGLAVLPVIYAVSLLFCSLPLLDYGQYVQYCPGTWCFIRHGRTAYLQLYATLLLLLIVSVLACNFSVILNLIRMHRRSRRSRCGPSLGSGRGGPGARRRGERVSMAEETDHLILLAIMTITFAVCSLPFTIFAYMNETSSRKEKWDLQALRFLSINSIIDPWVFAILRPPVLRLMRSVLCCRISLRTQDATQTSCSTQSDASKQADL
For the compound `COC(=O)c1ccccc1NC(=O)C(C)Oc1ccccc1` (centres undefined), the PGE2 EC50 with compound is 0.81 nM (inactive).

Consider `c1ccc(Cc2nc3ccccc3n2Cc2ccccc2)cc1`, for which the PGE2 EC50 with compound is 0.31 nM (inactive).

Turning to `Cc1cccc(OCc2n[nH]c(=S)n2Cc2ccccc2)c1`, the PGE2 EC50 with compound was 0.47 nM (inactive).

In the case of `COc1ccc(C(=O)O)cc1NC(=S)NC(=O)c1ccc(-c2ccc(Cl)cc2)o1`, the PGE2 EC50 with compound is 462 nM (inactive).

As to `COCCn1c(SCC(=O)NCCc2ccccc2)nnc1-c1ccco1`, the PGE2 EC50 with compound is 0.68 nM (inactive).

For `CC(C)n1c2ccccc2c2nnc(SCC(=O)Nc3ccccc3C(=O)O)nc21`, the PGE2 EC50 with compound is 1.63 nM (inactive).

For `COc1ccc(C(=O)Nc2cc(C)nn2-c2nc3ccccc3[nH]2)c(OC)c1`, the PGE2 EC50 with compound is 0.24 nM (inactive).

Take `Cc1cc(C)n(-c2cc(-c3ccccc3)nc(C)n2)n1`: the PGE2 EC50 with compound is 0.22 nM (inactive).

Consider `Cc1oc(-c2ccccc2)cc1C(=O)Nc1cccc(/C=C\C(=O)O)c1`, for which the PGE2 EC50 with compound entry was “inactive”.

As for `c1cncc(-c2nc(N3CCOCC3)c3c4c(sc3n2)CCC4)c1`, the PGE2 EC50 with compound is 0.72 nM (inactive).

For the compound `Cc1ccc(C2CC(c3cccs3)=NN2C(=O)c2ccc(Br)o2)cc1` (centres undefined), the PGE2 EC50 with compound was 0.31 nM (inactive).

On to `Cc1ccccc1NC(=S)N(Cc1ccco1)C(C)c1cccs1` (centres undefined), for which the PGE2 EC50 with compound is 0.4 nM (inactive).

Take `Cc1ccc(Cl)cc1NC(=S)N(Cc1ccco1)C(C)c1cccs1` (centres undefined): the PGE2 EC50 with compound was 0.26 nM (inactive).

Take `O=C(NCc1ccco1)c1ccc(=O)[nH]n1`: the PGE2 EC50 with compound was 0.48 nM (inactive).

As for `C/C(CCc1oc2ccccc2c1-c1ccc(C)o1)=N/O`, the PGE2 EC50 with compound is 0.47 nM (inactive).

Consider `Cc1ccc(-c2cc3nn(-c4ccccc4)c(N)c3c(=O)o2)cc1`, for which the PGE2 EC50 with compound is 1.29 nM (inactive).

Take `Cc1ccc(N=Nc2c(N)[nH]n3c(=O)c4c(nc23)CCCC4)cc1`: the PGE2 EC50 with compound was 3.42 nM (inactive).

As for `O=C(O)COc1ccc2occ(C(=O)c3ccccc3)c2c1`, the PGE2 EC50 with compound was 0.37 nM (inactive).

Consider `CCOc1nc(C)cc(C)c1S(=O)(=O)c1ccc(Cl)cc1`, for which the PGE2 EC50 with compound is 0.21 nM (inactive).

Regarding `CC(/C=C1\SC(=S)N(C(C(=O)O)C(C)C)C1=O)=C\c1ccccc1` (centres undefined), the PGE2 EC50 with compound is 1.95 nM (inactive).

On to `COc1ccccc1CNC(=O)C1(c2ccc(Cl)cc2)CC1`, for which the PGE2 EC50 with compound was 0.43 nM (inactive).

In the case of `CCC(=O)N1CCN(c2nc(-c3ccccc3)c3c(c2C#N)CCCC3)CC1`, the PGE2 EC50 with compound is 0.31 nM (inactive).

Turning to `CCCCc1nc(N2CCOCC2)c(C#N)c2c1CCCC2`, the PGE2 EC50 with compound is 0.37 nM (inactive).

Take `CCOc1ccc(OCC)c(NC(=O)CN2CCN(c3cc(C)ccc3C)CC2)c1`: the PGE2 EC50 with compound was 0.45 nM (inactive).

Turning to `Cc1occc1-c1nnc(SCC(=O)Nc2ccccc2N2CCCCC2)n1C`, the PGE2 EC50 with compound is 1.17 nM (inactive).

Turning to `O=C(CNCc1ccccc1Cl)Nc1ccccc1N1CCCCC1`, the PGE2 EC50 with compound was 0.81 nM (inactive).

In the case of `O=C(Cc1c(F)cccc1Cl)Nc1ccccc1N1CCCCC1`, the PGE2 EC50 with compound is 0.53 nM (inactive).

As for `CC(C)(C)N(Cc1ccccc1)C(=O)c1ccc(Br)o1`, the PGE2 EC50 with compound was 0.51 nM (inactive).

As for `COC(=O)NC1(C(F)(F)F)C(=O)NC(C)=C1C(=O)OC` (centres undefined), the PGE2 EC50 with compound is 0.72 nM (inactive).

With `CCOC(=O)C1=C(C)N(C)C(C)=C(C(=O)OCC)C1c1ccccc1`, the PGE2 EC50 with compound was 0.51 nM (inactive).

Regarding `CCOC(=O)N1CCC(=C2c3ccc(Cl)cc3CCc3cccnc32)CC1`, the PGE2 EC50 with compound is 0.38 nM (inactive).

As for `CC1CCN(c2nc(-c3ccncc3)nc3ccccc23)CC1`, the PGE2 EC50 with compound was 0.52 nM (inactive).

In the case of `Cc1nnc(SCC(=O)N2c3ccccc3C(C)(c3ccccc3)CC2(C)C)s1` (centres undefined), the PGE2 EC50 with compound was 0.37 nM (inactive).

In the case of `O=C(c1ccc(Cl)cc1)c1oc2ccccc2c1CS(=O)c1ccc(Cl)cc1` (centres undefined), the PGE2 EC50 with compound is 0.25 nM (inactive).

As for `O=C(COc1cccc2ccccc12)N1c2ccccc2CCc2ccccc21`, the PGE2 EC50 with compound was 0.35 nM (inactive).

Turning to `Clc1ccc(Cl)c(-c2ccc(/C=N/c3ncn[nH]3)o2)c1`, the PGE2 EC50 with compound is 2.61 nM (inactive).

On to `COc1ccccc1N(C(=O)NCc1ccccc1)C1=NCC(C)S1` (centres undefined), for which the PGE2 EC50 with compound was 0.21 nM (inactive).

Take `CCn1c2ccc(OC)cc2c2nc3ccccc3nc21`: the PGE2 EC50 with compound was 0.85 nM (inactive).

For the compound `O=c1cc(N2CCCCC2)c(-c2ccccc2)nn1Cc1ccccc1Cl`, the PGE2 EC50 with compound was 0.4 nM (inactive).

`CC1=CC2C(C(C)C)CCC(C)(O)C2CC1` (centres undefined): the PGE2 EC50 with compound is 0.83 nM (inactive).

As to `O=C(NCc1ccco1)C(c1cccs1)N(C(=O)Cc1cccs1)c1ccccc1` (centres undefined), the PGE2 EC50 with compound is 0.44 nM (inactive).

As to `COc1ccc(CCN(Cc2nc(-c3ccccc3)no2)Cc2nc(-c3ccccc3)no2)cc1OC`, the PGE2 EC50 with compound is 0.49 nM (inactive).

With `COc1ccc(-c2noc(-c3ccccc3-c3ccccc3)n2)cc1OC`, the PGE2 EC50 with compound was 0.17 nM (inactive).

Take `c1ccc(-c2noc(-c3ccccc3-c3ccccc3)n2)cc1`: the PGE2 EC50 with compound was 0.5 nM (inactive).

In the case of `COc1cc(-c2noc(-c3cccc(Cl)c3)n2)cc(OC)c1OC`, the PGE2 EC50 with compound is 0.47 nM (inactive).

As for `c1ccc(-c2noc(-c3cccc4ccccc34)n2)cc1`, the PGE2 EC50 with compound is 0.52 nM (inactive).

`Cc1ccc(-c2csc3ncnc(N4CCc5ccccc5C4)c23)cc1`: the PGE2 EC50 with compound is 0.42 nM (inactive).

Take `Cc1ccc(-c2nn3c(C)nnc3s2)cc1NCc1c(F)cccc1Cl`: the PGE2 EC50 with compound was 0.97 nM (inactive).

Turning to `CC(C)Sc1nc2sc3c(c2c2nnc(SCC(=O)NCc4ccco4)n12)CCCC3`, the PGE2 EC50 with compound was 0.83 nM (inactive).

For the compound `Cc1sc2ncnc(Sc3ccccc3C(=O)O)c2c1C`, the PGE2 EC50 with compound is 3.01 nM (inactive).

As for `COc1cccc(-c2nc(N3CC(C)CC(C)C3)c3ccccc3n2)c1O` (centres undefined), the PGE2 EC50 with compound was 0.13 nM (inactive).

On to `CCSc1nc2c(c(=O)[nH]c(=O)n2C)n1Cc1ccc(Cl)cc1`, for which the PGE2 EC50 with compound is 0.83 nM (inactive).

On to `CCOc1cccc(CNc2ccc(O)cc2)c1OCc1ccccc1Cl`, for which the PGE2 EC50 with compound was 0.8 nM (inactive).

For `C=CCOc1ccccc1CNc1cccc(F)c1`, the PGE2 EC50 with compound was 0.37 nM (inactive).

Consider `Cc1cc(SC(C)C(=O)O)nc2ccccc12` (centres undefined), for which the PGE2 EC50 with compound was 1.16 nM (inactive).

`O=C(CSc1ncnc2c1oc1ccccc12)Nc1ccccc1F`: the PGE2 EC50 with compound was 1.24 nM (inactive).

`O=[N+]([O-])c1ccc(Cl)c2c1C1C=CCC1C(c1ccccn1)N2` (centres undefined): the PGE2 EC50 with compound was 0.53 nM (inactive).

In the case of `CC(=O)N(c1cccc(Br)c1)C1C=CS(=O)(=O)C1` (centres undefined), the PGE2 EC50 with compound is 0.92 nM (inactive).

As to `Cc1nnc(SCC(=O)NC2CCCCC2)n1C1CCCCC1`, the PGE2 EC50 with compound is 0.89 nM (inactive).

Consider `CC(NC(c1ccccc1)c1ccccc1)C(=O)N1CCCc2ccccc21` (centres undefined), for which the PGE2 EC50 with compound is 0.36 nM (inactive).

With `O=C(COc1ccccc1)Nc1cc(C(F)(F)F)ccc1N1CCCC1`, the PGE2 EC50 with compound was 0.31 nM (inactive).

Regarding `Cc1ccc(C(=O)O)cc1NC(=S)NC(=O)c1ccc(-c2ccccc2)cc1`, the PGE2 EC50 with compound was 1.3 nM (inactive).

`CC(=O)N1N=C2/C(=C/c3ccccc3)CCCC2C1c1ccccc1` (centres undefined): the PGE2 EC50 with compound is 0.44 nM (inactive).

Take `CCN=C1S/C(=C\c2ccc(O)c(OCC)c2)C(=O)N1CC`: the PGE2 EC50 with compound was 0.39 nM (inactive).

Regarding `CCCCOP(=O)(OCCCC)C(Nc1ccccc1)c1ccc2c(c1)OCO2` (centres undefined), the PGE2 EC50 with compound was 0.36 nM (inactive).

With `CC(C)N(CCNC(=O)c1oc(=O)c2ccccc2c1-c1ccccc1)Cc1ccco1`, the PGE2 EC50 with compound was 0.81 nM (inactive).

On to `C/C(=N\N(Cc1ccccc1)c1ccccc1)c1cccnc1`, for which the PGE2 EC50 with compound is 0.37 nM (inactive).

Turning to `Oc1ccc(/C=N/N(Cc2ccccc2)c2ccccc2)cc1`, the PGE2 EC50 with compound is 0.73 nM (inactive).

As for `c1ccc(-c2ccccc2-c2nc(-c3cccnc3)no2)cc1`, the PGE2 EC50 with compound is 0.05 nM (inactive).

Take `Cc1scc(-c2n[nH]c(=S)n2Cc2ccccc2)c1C`: the PGE2 EC50 with compound is 0.54 nM (inactive).

Consider `COc1ccc(N2CCN(c3nc4c(c(=O)n(C)c(=O)n4C)n3Cc3ccccc3)CC2)cc1`, for which the PGE2 EC50 with compound was 0.9 nM (inactive).

As for `Cc1ccccc1NC1=C(C(=O)c2ccccc2)N(C)S(=O)(=O)c2ccccc21`, the PGE2 EC50 with compound was 0.78 nM (inactive).

For the compound `Cc1cc(NC(=O)C2=C(O)c3ccccc3S(=O)(=O)N2C)no1`, the PGE2 EC50 with compound was 0.77 nM (inactive).

Take `CCOC(=O)CC(=O)CSc1nc(-c2ccc3c(c2)OCO3)cc(C(F)(F)F)c1C#N`: the PGE2 EC50 with compound was 1.22 nM (inactive).

Turning to `Cc1noc(C)c1CSc1nc2ccccc2c(=O)n1-c1ccc(F)cc1F`, the PGE2 EC50 with compound is 0.51 nM (inactive).

On to `Cc1noc(C)c1CSc1nc2ccccc2c(=O)n1-c1ccc(Cl)cc1`, for which the PGE2 EC50 with compound is 0.51 nM (inactive).

As for `CSc1nc(Oc2ccccc2)c2sccc2n1`, the PGE2 EC50 with compound was 0.62 nM (inactive).

In the case of `CCOC(=O)n1c(=O)n(Cc2ccc(Cl)c(Cl)c2)c2ccccc21`, the PGE2 EC50 with compound was 0.31 nM (inactive).

On to `COC(=O)c1cc(Br)c(=O)n(-c2nccs2)c1`, for which the PGE2 EC50 with compound was 17 nM (inactive).

With `C=C(C)COc1ccc2c(c1)CC[C@@H]1[C@H]3C/C(=N/O)C(=O)[C@]3(C)CC[C@@H]21`, the PGE2 EC50 with compound is 0.41 nM (inactive).

On to `Cc1cccc(OC(=O)c2sc(Cl)nc2C)c1`, for which the PGE2 EC50 with compound was 0.61 nM (inactive).

For the compound `Cc1noc(C)c1CSc1ncnc2sc(C)c(C)c12`, the PGE2 EC50 with compound was 0.35 nM (inactive).

Turning to `O=C(Nc1ccc2c(c1)OCO2)c1cccc2c1C(=O)N(C1CCCCC1)C2`, the PGE2 EC50 with compound is 0.58 nM (inactive).

As to `CCOP(=O)(OCC)c1nc(-c2cccc3ccccc23)oc1N1CCCCC1`, the PGE2 EC50 with compound is 0.42 nM (inactive).

Turning to `CCc1nc(N2CCC(C)CC2)c2oc3ccccc3c2n1`, the PGE2 EC50 with compound was 0.32 nM (inactive).

As for `O=C(c1ccc2c(c1)OCO2)N(Cc1cccs1)C1(C(=O)NC2CCCCC2)CCCCC1`, the PGE2 EC50 with compound was 0.42 nM (inactive).

With `O=C(COc1ccc(Br)cc1)Nc1ccc(-c2nnc(-c3ccco3)o2)cc1`, the PGE2 EC50 with compound is 0.53 nM (inactive).

Regarding `Cc1ccc2nc(N3CCC(C(=O)O)CC3)nc(-c3ccccc3)c2c1`, the PGE2 EC50 with compound was 0.5 nM (inactive).

Regarding `Cc1ccc(-n2c(Cc3cccc4ccccc34)n[nH]c2=S)c(C)c1`, the PGE2 EC50 with compound is 0.39 nM (inactive).

Take `CN(C)Cc1ccccc1Sc1cccc2ccccc12`: the PGE2 EC50 with compound was 0.37 nM (inactive).

Take `Cc1ccnc(SCC(=O)n2c3c(c4ccccc42)CC(C)CC3)n1` (centres undefined): the PGE2 EC50 with compound was 0.26 nM (inactive).

Regarding `COc1ccccc1-c1nnc(SCC(=O)c2ccc(C3CCCCC3)cc2)n1Cc1ccco1`, the PGE2 EC50 with compound is 0.46 nM (inactive).

Take `O=C(CN1CCN(Cc2ccccc2)CC1)Nc1ccccc1-c1ccccc1`: the PGE2 EC50 with compound was 0.83 nM (inactive).

`CCOC(=O)C1=NN(c2cccc(C)c2)C2(S1)SC(C(C)=O)=C(C)N2c1ccccc1` (centres undefined): the PGE2 EC50 with compound was 0.51 nM (inactive).
